Measurements published in PubChem BioAssay AID1508624 (National Center for Advancing Translational Sciences (NCATS), 2021).
Hit rate of the full screen: of about 48,000 compounds, about 120 (0.25%) were called active. Another 4% or so got no clear call; they are omitted. Shown is part of a subset that was picked to be rich in actives. Entries that show only a call come without a potency. A number with no mark means an inactive call. Calls come from the whole dose curve; as a rule, active = well fitted activation curve with a large enough effect; inconclusive = small, poorly fitted or top-dose-only effect, or another doubt; inactive = no such curve, though single readings can be large or run the other way.

assay: Primary qHTS for Identification of Small Molecule Activators of Huntingtin-Antisense Promoter Activity; conditions: HEK293 HTT-AS promoter firefly luciferase reporter, 24 h; series mostly up to 57.5 µM; note: nearly all actives have a fitted effect of over 55% in size
Description: Assay Provider: Russell L. Margolis M.D.
Department Neurology, Johns Hopkins University School of Medicine, Baltimore, MD
Huntington's Disease (HD) is a neurodegenerative disorder caused by a CAG repeat expansion in exon 1 of huntingtin (HTT). While there are currently no disease-modifying treatments for HD, recent efforts have focused on development of nucleotide-based therapeutics to lower HTT expression. As an alternative to siRNA or oligonucleotide methods, we hypothesized that suppression of HTT expression might be accomplished by small molecules that either (1) directly decrease HTT expression by suppressing HTT promoter activity or (2) indirectly decrease HTT expression by increasing the promoter activity of HTT-AS, the gene antisense to HTT that appears to inhibit expression of HTT.
We developed and employed a high throughput screen for modifiers of HTT and HTT-AS promoter activity using luminescent reporter HEK293 cells; of the 52,041 compounds tested, we identified 898 replicable hits. We used a rigorous stepwise approach to assess compound toxicity and the capacity of the compounds to specifically lower huntingtin protein in 5 different cell lines, including HEK293 cells, HD lymphoblastoid cells, mouse primary neurons, HD iPSCs differentiated into cortical-like neurons, and HD hESCs. We found no compounds which were able to lower huntingtin without lowering cell viability in all assays, though the potential efficacy of a few compounds at non-toxic doses could not be excluded.
SEQUENCE No. (1, 2, 3, etc.); […] (e.g., Cells, Incubation, Reagent, etc.); VALUE and DESCRIPTION.
1; Reagent; 4 uL; 2,500 Hek293 luciferase reporter cells per wells
3; Compound; 23 nL; Control inhibitor / compound library
5; Reagent; 2.5 uL; Firefly Luc reagent; Dual-Glo Luciferase Reporter Assay System (Promega)
6; Time; 10 min; room temperature incubation
7; Detection; Luminescence; FLuc
NOTES (numbers refer to sequence above)
1; High-throughput screening, measuring luminescence from a Hek293 luciferase reporter, was performed in 1,536 well white-walled tissue-culture treated plates. 2,500 cells were plated in 4 µL of Opti-MEM per well using a Multidrop Combi Reagent Dispenser (ThermoFisher).
2; Assay plates were cultured for 24 hours.
3; Control inhibitor (PTC124; final concentration of 50 uM) and compound library (at final concentrations of 460 nM - 57.5 uM) were added to the assay plate using the Kalypsis Pintool Robotic System equipped with 1536 pinheads.
4; Cells were then incubated for 24 hours at 37 degrees C prior to luminescence measurements.
5; In all cases, luminescence was measured using the Dual-Glo Luciferase Reporter Assay System (Promega) following the manufacturer's instructions.
6; Room temperature incubation.
7; Luminescence signal was obtained using the PerkinElmer ViewLux plate reader. Results were normalized to vehicle control (0% activity) and zero RLU (-100% activity).
Potency is the fitted concentration of half-maximal effect.

SMILES	activity change, positive = activation	Potency
Cc1ccc(NC(=O)CSc2nc3c([nH]c4ccccc43)c(=O)n2-c2ccccc2)cc1Cl	inactive	
Cc1nn(C(=O)c2c(F)cccc2F)c(C)c1S(=O)(=O)N1CCOCC1	inactive	
CCOC(=O)c1ccccc1NC(=O)c1nn(-c2ccc(OC)c(Cl)c2)c(=O)c2c1c1ccccc1n2C	inactive	
COc1ccc(-c2onc(C)c2C)cc1S(=O)(=O)NCCc1ccccc1	inactive	
COc1ccc(CN2C(=O)C(NC(=O)c3cccc(C)c3)(C(F)(F)F)N=C2c2ccccc2)cc1 (centres undefined)	inactive	
Cc1ccc(-c2cnc(NCc3ccc(C(C)C)cc3)n2C)cc1	inactive	
CCOc1ccccc1C(=O)NCc1ccc2c(c1)CCN2C(=O)c1ccc(F)cc1	inactive	
CC(Nc1ccc(-c2nc(-c3ccco3)no2)cc1[N+](=O)[O-])c1ccccc1 (centres undefined)	inactive	
COc1ccccc1N1CCN(c2ncnc3onc(-c4ccc(F)cc4)c23)CC1	inactive	
O=C(CN1C(=O)COc2ccc(S(=O)(=O)N3CCOCC3)cc21)N1CCN(c2cccc(Cl)c2)CC1	inactive	
Cc1ccc(Cl)cc1N(C)C(=O)C1CCCN(c2ncnc3onc(-c4ccc(F)cc4)c23)C1 (centres undefined)	inactive	
CCSc1nnc2c(n1)OC(c1ccc(OCC(=O)O)cc1)Nc1ccccc1-2 (centres undefined)	inactive	
Cc1ccc(C)c(N2CCN(c3ccc4cc(S(=O)(=O)N5CCC(C)CC5)ccc4n3)CC2)c1	inactive	
COc1cc(-c2cc3n(C)c(C)c(CCC(=O)Nc4ccc(F)cc4)c(=O)n3n2)cc(OC)c1OC	inactive	
Cc1cc(Br)ccc1NC(=O)Cn1cnc2sc(C)c(S(=O)(=O)N3CCN(C)CC3)c2c1=O	inactive	
CCn1cc(C(=O)N2CCN(c3cc(Cl)ccc3C)CC2)c(=O)c2cc(S(=O)(=O)N3CCCC3)ccc21	10.5% [at 11.5 µM, percent change from vehicle, -100% = no light]	
COc1ccccc1N1CCN(C2C(=O)c3ccccc3N2C(C)=O)CC1 (centres undefined)	inactive	
Cc1ccccc1CNC(=O)CSc1nnc(C)c2c(C)n(-c3ccccc3)nc12	inactive	
Cc1ccc(CNC(=O)Cn2c(=O)ccc3cc(S(=O)(=O)N4CCCC4)ccc32)cc1	inactive	
CCOC(=O)N1CCC(NC(=O)c2cnn(-c3cccc(C)c3)c2C2CCN(C(=O)OC(C)(C)C)CC2)CC1	inactive	
CCOc1ccc(-c2cc3c(=O)n(CC(=O)NCc4ccc(OC)cc4)ccn3n2)cc1		447 nM (active)
Cc1ccc(-c2noc(-c3nnn(-c4cccc(C(F)(F)F)c4)c3N)n2)cc1	inactive	
O=C(c1ccc(Br)cc1)N(Cc1cccs1)c1ccc(F)cc1	inactive	

SMILES	activity change, positive = activation	Potency
CCCC(=O)Nc1cc(C(=O)NCc2ccc(OC)cc2)ccc1S(=O)(=O)c1ccc(Cl)cc1	inactive	
COc1ccc2c(c1)c(N1CCCC1=O)c(C(=O)Nc1ccccc1C(F)(F)F)n2C	inactive	
COc1ccc(NC(=O)COCc2cc(-c3ccco3)on2)cc1	inactive	
Cc1nc(SCC(=O)Nc2ccc(C(=O)O)cc2)n[nH]1	inactive	
O=C(Nc1ccc(C(=O)OCc2cc(=O)n3nc(C4CC4)sc3n2)cc1)c1ccc(F)cc1	inactive	
COc1cc(OC)cc(C(=O)Nc2ccc3nc(Nc4cccc(C(F)(F)F)c4)cc(C)c3c2)c1	inactive	
COc1ccc(-n2c(=O)c3ccccc3n(Cc3ccccc3Cl)c2=O)cc1	inactive	
Cc1ccc(S(=O)(=O)N2CCCc3cc(NS(=O)(=O)c4cc(C)ccc4C)ccc32)cc1	inactive	
CCOC(=O)c1cccc(NS(=O)(=O)c2cn(C)c(C)n2)c1	inactive	
COc1ccc(CCNC(=O)Cn2c(=O)cc(C(F)(F)F)c3c(C)nn(C)c32)c(OC)c1	inactive	
Cc1ccc(C)c(Cn2c(C)c(CNCc3ccc(F)cc3)c(C(=O)O)c2C)c1	inactive	
COc1ccc(-c2nnc(SCC(=O)Nc3ccccc3C)o2)cc1OC	inactive	
COC(=O)c1cc(Cl)c(NC(C)=O)cc1OC	inactive	
O=C(NCC(c1ccc(Cl)cc1)N1CCOCC1)c1ccccc1F (centres undefined)	inactive	
Cc1ccc(Cl)cc1N1CCN(C(=O)c2cn(C)c3ccc(S(=O)(=O)N(C)C4CCCCC4)cc3c2=O)CC1	inactive	
COc1ccc(-c2cn3nc(N4CCC(C(=O)Nc5cccc(C)c5C)CC4)sc3n2)cc1	inactive	
CCCNC(=O)C1CCN(c2nc3ccc(C)cc3[nH]2)CC1	inactive	
Cc1ccc(C)c(N2C(=O)N(Cc3c(F)cccc3Cl)c3ccccc3S2(=O)=O)c1	inactive	
CCn1c(C)c(C)c2cc(C(=O)N3CCN(c4cccc(C)c4C)CC3)ccc21	inactive	
Cc1ccc(NS(=O)(=O)c2ccc3c(c2)CC(=O)N3)cc1Cl	inactive	
CC(=O)c1ccc(NC(=O)c2nc3nc(C)cc(C(F)F)n3n2)cc1	inactive	
CCCCC12CN3CC(C)(CN(C1)C3c1ccc(O)c(OC)c1)C2=O (centres undefined)	inactive	
COc1ccc(Cl)cc1NC(=O)Cn1c(=O)c2ccccc2n2nncc12	inactive	

SMILES	activity change, positive = activation	Potency
COc1cccc(-n2c(=O)c3c(C)c(C(=O)N(C)C)sc3n(CC(=O)NCCc3ccc(OC)c(OC)c3)c2=O)c1	inactive	
Cc1nnc(SCC(=O)NCc2ccccc2Cl)c2nn(-c3ccccc3)c(C)c12	inactive	
Cc1ccc(OCC(=O)OCc2cc(=O)n3nc(C4CC4)sc3n2)cc1C	inactive	
CC(C)c1ccc(C2CC(=O)N3CN(C4CCCCC4)CSC3=C2C#N)cc1 (centres undefined)	inactive	
CCc1ccc(C2C(C(=O)Nc3ccccc3)=C(C)Nc3c(C(=O)Nc4ccc(C)cc4)cnn32)cc1 (centres undefined)	inactive	
Cc1ccc(CNS(=O)(=O)c2ccc(-c3cc(C(F)(F)F)on3)s2)cc1	inactive	
CC(C)CNc1ccnc(NCc2csc(-c3ccccc3)n2)n1	inactive	
O=C(CSc1nccn1-c1ccc(F)cc1)Nc1cccc2ccccc12	inactive	
COc1cc(NC(=O)CN2CCN(S(=O)(=O)c3ccc(Br)cc3)CC2)cc(OC)c1	inactive	
C=C1CCC2[C@](C)(CO)C(O)CC[C@]2(C)C1CC=C1C(=O)OCC1O (some centres undefined)	inactive	
COc1ccc(CC(=O)N2CC(=O)Nc3ccc(Br)cc3C2c2ccc(F)cc2)cc1OC (centres undefined)	inactive	
Cc1cc(C)c(NC(=O)Cn2c(SCC(=O)NCc3ccccc3)nc3ccccc32)c(C)c1	inactive	
COc1ccc(-c2nc3ccc(C(=O)NCc4ccc(C)cc4)cc3nc2-c2ccc(OC)cc2)cc1	inactive	
COc1ccc(CNC(=O)Cn2nnc(-c3ccccc3F)n2)cc1	inactive	
COc1ccc(CCNC(=O)c2ccc(-n3c(C)cc4c3CCCC4)cc2)cc1OC	inactive	
CC(C)CNc1ncnc2c1nnn2C	inactive	
Cc1ccccc1OCCSc1nc2ccc(NC(=O)c3ccco3)cc2s1	inactive	
CO[C@@H]1[C@@H](O)[C@H](O)[C@@H](n2c3c(Cl)cccc3c3c4c(c5c6cccc(Cl)c6[nH]c5c32)C(=O)NC4=O)O[C@@H]1CO	inactive	
COc1ccc(C)cc1-n1c(-c2ccc(C)cc2)cc2c1CC(C)(C)CC2=O	inactive	
COc1ccc2[nH]c3c(c2c1)CCN(C(=O)CCC1CCCC1)C3c1ccc(F)cc1 (centres undefined)	inactive	
Cc1cc(C)cc(NC(=O)CCCc2nc(-c3ccccc3Cl)no2)c1	inactive	
COc1ccc(CNC(=O)Cn2nnc(-c3ccc(S(C)(=O)=O)cc3)n2)cc1	inactive	
COc1ccc(-c2nc3c4ccccc4n(CC(=O)Nc4ccc(C(C)=O)cc4)c(=O)n3n2)cc1	inactive	

SMILES	activity change, positive = activation	Potency
CCOC(=O)c1c(NC(=O)Cc2coc3ccc(CC)cc23)sc2c1CCC2	inactive	
CSc1ccc(NC(=O)Cn2nnnc2-c2ccccc2F)cc1	inactive	
COCCCNC(=O)c1ccc(NC(=O)c2nsc3ccccc23)cc1	inactive	
CCN(CC)c1ccc(NC(=O)CN2C(=O)c3cccnc3Oc3ccc(Cl)cc32)c(C)c1	inactive	
O=C(c1ccc(C(F)(F)F)cc1)N1CCC(c2nc(-c3ccc(S(=O)(=O)N4CCCC4)cc3)no2)CC1	inactive	
CC(C)CCNC(=O)CSc1nc2ccccc2nc1Cc1ccc(Cl)cc1	inactive	
CCOc1ccc(NC(=O)c2c(NC(=O)Cc3ccccc3)sc3c2CCC(C)C3)cc1 (centres undefined)	inactive	
Cc1ccc2nc(CNC(=O)c3ccccc3)[nH]c2c1		4470 nM (active)
Cc1cccc(NC(=O)CSc2nc3c(oc4ccccc43)c(=O)n2-c2ccc(F)cc2)c1	inactive	
CC1CCCCN1S(=O)(=O)c1ccc(F)c(C(=O)Nc2ccccc2C(F)(F)F)c1 (centres undefined)	inactive	
Cc1cccc(S(=O)(=O)c2cn(Cc3ccccc3)c3cc(N4CCOCC4)c(F)cc3c2=O)c1	inactive	
COc1cc2[nH]c(=O)n(Cc3ccc(C(=O)NCc4ccc(C)cc4)cc3)c(=O)c2cc1OC	inactive	
Cc1cc(Cl)ccc1NC(=O)Cc1ccc(NC(=O)N2CCCCc3ccccc32)cc1	inactive	
CCOc1ccc(NC(=O)c2c(NCc3cccc(OC)c3OC)sc3c2CCC3)cc1	inactive	
Cc1ccc2onc(CC(=O)N3CCN(c4ccc(Cl)cc4)CC3)c2c1	inactive	
Cc1cccn2c(=O)c3cc(C(=O)NC(C)c4ccccc4)c(=N)n(CCCO)c3nc12 (centres undefined)	inactive	
CCCOc1ccc(-c2cccc(NS(=O)(=O)c3ccccc3)c2)nn1	inactive	
CC1CCN(c2nc3ccc(C(=O)N4CCN(c5ccccc5)CC4)cc3s2)CC1	inactive	
CC(C)(C)c1ccc(C(=O)NCC(c2ccc(Cl)cc2)N2CCOCC2)cc1 (centres undefined)	inactive	
CCOc1cc(C=C2C(=O)N(c3ccccc3)N=C2C)cc(Cl)c1OCC(=O)OC	inactive	
